Assay results: PubChem BioAssay AID1117319 (Southern Research Institute, 2015)
Several values for one entry are separate records, joined by “and”; a condition that tells them apart may be missing. Identical values can stand only once. Screen size: about 260,000 compounds; about 1,500 (0.58%) were called active. Inconclusive results (about 5%) are left out.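 How the source made its calls: active means inhibition above a set limit at one or more doses, reproduced on every date tested; inconclusive means results disagree between test dates, or hit never tested in dose response; inactive means the rest.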 A selection follows. Measured potencies and affinities stand elsewhere.

Molecular target: Virion infectivity factor (Human immunodeficiency virus type 1 group M subtype B (isolate BH10)) + Virion infectivity factor (Human immunodeficiency virus type 1 group M subtype B (isolate BRU/LAI)) + Virion infectivity factor (Human immunodeficiency virus type 1 group M subtype B (isolate PCV12)) + Virion infectivity factor (Human immunodeficiency virus type 1 group M subtype B (isolate HXB2)) + DNA dC->dU-editing enzyme APOBEC-3G (Homo sapiens) (UniProt P69720+P69721+P69722+P69723+Q9HC16)
Assay: HIV-1 Vif–A3G interaction blockers – biochemical, TR-FRET, GST-Vif 1-94, biotin-A3G peptide, dose response retest, primary screen (AID 1117319);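 further: Vif residues 1-94 fused to GST binding biotinylated APOBEC3G peptide 110-148; 0% = full assay without inhibitor and 100% = GST in place of GST-Vif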
Conditions: TR-FRET GST-Vif / biotin-A3G peptide binding; hits give high values

Row | Compound | inhibition
1 | Clc1c(-c2ccccc2)nnn1-c1ccccc1 | -12% (inactive)
2 | Cc1cc(C(=O)N2CCN(c3cccc(Cl)c3)CC2)c(C)o1 | -5.08% (inactive)
3 | O=C(OCC(=O)N1CCN(C(=O)c2ccco2)CC1)c1cc(-c2ccc(F)cc2)nc2ccccc12 | -2.07% (inactive) and -4.96% (inactive)
4 | CCOC(=O)C1CCCN(C(=O)c2cc(-c3ccccc3)nc3ccccc23)C1 (centres undefined) | -11.1% (inactive)
5 | O=C(OCC(=O)N1CCN(C(=O)c2ccco2)CC1)c1cc(-c2ccccc2)nc2ccccc12 | -3.01% (inactive)
6 | CCOC(=O)C1CCCN(C(=O)c2cc(-c3ccc(C)cc3)nc3ccccc23)C1 (centres undefined) | 10.1% (inactive)
7 | O=C(COC(=O)c1ccco1)NCc1ccc2c(c1)OCO2 | 18.2% (inactive)
8 | Cc1cc(C(=O)OCC(=O)NCc2ccc3c(c2)OCO3)c2ccccc2n1 | -5.38% (inactive)
9 | O=C(Nc1ccc2oc(-c3cccnc3)nc2c1)c1cc2ccccc2o1 | 20.3% (inactive)
10 | COc1ccc(-n2nnc3c(=O)n(Cc4cc(C)ccc4C)cnc32)cc1 | -0.91% (inactive)
11 | CCN(CC)CCNC(=O)c1cc([N+](=O)[O-])c(N(C)C)cc1OC | 12.4% (inactive)
12 | COc1ccccc1NC(=S)NCCSc1ccc(C)cc1 | 9.9% (inactive)
13 | O=C1/C(=C/c2cccc(Br)c2)SC(=S)N1CCC(=O)N(CCO)c1ccccc1 | -10.6% (inactive)
14 | Cc1ccc(S(=O)(=O)N2CCCCC2)cc1C(=O)NCCCN1CCOCC1 | 1.73% (inactive)
15 | Cc1cc(C)c(S(=O)(=O)NCC2CCC(C(=O)NCCCN3CCOCC3)CC2)c(C)c1 (centres undefined) | 3.66% (inactive)
16 | COc1ccc(S(=O)(=O)NCC2CCC(C(=O)N3CCC4(CC3)OCCO4)CC2)cc1 (centres undefined) | 0.18% (inactive) and -4.29% (inactive)
17 | Cc1ccc(-n2nc3c(c2NC(=O)c2ccccc2Br)CS(=O)C3)cc1 (centres undefined) | 0.72% (inactive)
18 | O=c1[nH][nH]c(C(F)(F)F)c1/C=N/N1CCOCC1 | -7.03% (inactive)
19 | C/C(=N\Nc1ccc(Cl)c(C(=O)O)c1)c1ccccn1 | -6.06% (inactive)
20 | C/C(=N\Nc1ccc(Cl)c(C(=O)O)c1)c1cccs1 | -4.46% (inactive)
21 | COC(=O)C1=C(C)N(Cc2ccco2)C(=O)/C1=C\c1ccc([N+](=O)[O-])cc1 | -12.1% (inactive)
22 | COC(=O)C1=C(C)NC(=O)/C1=C\N(C)C | 5.9% (inactive)
23 | CCN1C(=O)/C(=C\c2cccs2)C(C(=O)OC)=C1C | 2.01% (inactive)
24 | COC(=O)C1=C(C)N(C)C(=O)/C1=C\c1ccco1 | 9.7% (inactive)

Row | Compound | inhibition
25 | COC(=O)C1=C(C)NC(=O)/C1=C\c1cc(C)n(-c2c(C)cccc2C)c1C | 22.2% (inactive)
26 | COC(=O)C1=C(O)/C(=C\c2cc(C)n(-c3ccccc3F)c2C)N=C1C | 25.1% (inactive)
27 | CCOc1cc(/C=C2\C(=O)N(Cc3ccco3)C(C)=C2C(=O)OC)ccc1O | 24.1% (inactive)
28 | COC(=O)C1=C(C)NC(=O)/C1=C\c1ccc2c(c1)OCO2 | 16% (inactive)
29 | CC(Sc1ncccn1)C(=O)Nc1ccc2c(c1)OCCO2 (centres undefined) | -5.22% (inactive)
30 | Nc1cc(S(=O)(=O)Nc2ccc(Cl)cc2)ccc1N1CCOCC1 | 0.79% (inactive)
31 | COc1ccccc1Nc1nnc(SCC(=O)NC2CCCC2)s1 | -10.8% (inactive)
32 | O=C(CCCOc1ccccc1)N1CCN(C(=O)c2ccco2)CC1 | -5.18% (inactive)
33 | Cc1ccc(-c2nnc(-c3ccncc3)n2-c2ccc(C)cc2)cc1 | -0.95% (inactive)
34 | COC(=O)C1=C(C)N(CC(C)C)C(=O)/C1=C\c1cccs1 | 2.91% (inactive)
35 | C=CCN1C(=O)/C(=C\c2cccs2)C(C(=O)OC)=C1C | 0.55% (inactive)
36 | O=C(Nc1ccccc1)c1ccc(Cn2cc(C(F)(F)F)ccc2=O)cc1 | -1.59% (inactive)
37 | O=S(=O)(NCc1ccccn1)c1ccc2c(c1)OCCO2 | -0.75% (inactive)
38 | CCOc1ccc(C(=O)NCC(=O)NCC(c2ccco2)N2CCCCC2)cc1 (centres undefined) | -8.81% (inactive)
39 | CC[n+]1c(/C=C2\C=C(C)CC(C)C2)sc2ccccc21 (centres undefined) | 26% (inactive)
40 | CC[n+]1c(/C=C2\C=C(C)CC(C)(C)C2)sc2ccccc21 | 25.8% (inactive)
41 | CCCCOc1ccc(/C=c2\sc3ncnn3c2=O)cc1 | 6.23% (inactive)
42 | CCSc1nc2c(sc3nc(C)cc(C)c32)c(=O)[nH]1 | -3.63% (inactive)
43 | CCOCCCNC(=O)C(NC(=O)C1CCC(=O)N1)c1ccc(C)cc1 (centres undefined) | 8.49% (inactive)
44 | C#CC(C)OC(=O)Nc1cnccc1C(F)(F)F (centres undefined) | 31.2% (inactive)
45 | Cc1ccc(CN2C(=O)CC(Nc3ccc(N4CCOCC4)cc3)C2=O)cc1 (centres undefined) | 4.98% (inactive)
46 | COc1ccc(NC2CC(=O)N(C(C)C)C2=O)cc1 (centres undefined) | 1.77% (inactive)
47 | O=C1CC(Nc2ccc(N3CCOCC3)cc2)C(=O)N1c1ccccc1 (centres undefined) | 16.9% (inactive)
48 | O=C(CN1C(=O)C(=O)N(C2CCCC2)C1=O)Nc1ccc(N2CCOCC2)cc1 | -7.86% (inactive)

Row | Compound | inhibition
49 | COc1cccc(N2C(=O)CC(Nc3ccc(N4CCOCC4)cc3)C2=O)c1 (centres undefined) | 27.7% (inactive)
50 | O=C1CC(Nc2ccccc2)C(=O)N1c1ccc(N2CCOCC2)cc1 (centres undefined) | 29% (inactive)
51 | CC(C)CC(=O)Nc1ccc(N2CCOCC2)cc1 | -0.35% (inactive)
52 | Cc1ccc(NC2CC(=O)N(c3ccc(N4CCCCC4)cc3)C2=O)cc1 (centres undefined) | 25.5% (inactive)
53 | COc1cccc(CC(NC(C)=O)C(=O)NC2CCN(S(=O)(=O)c3ccc(F)cc3)CC2)c1OC (centres undefined) | -17.6% (inactive)
54 | CCCCn1c(N)c(N(CCOC)C(=O)CCCc2nc3ccccc3c(=O)[nH]2)c(=O)[nH]c1=O | -0.43% (inactive)
55 | COc1ccc(CC(=O)NCCS(=O)(=O)N2CCN(c3ccccc3OC)CC2)cc1 | -3.77% (inactive)
56 | CCOc1ccc(CCNC(=O)COC(=O)Cc2c[nH]c3ccccc23)cc1OCC | 2.44% (inactive)
57 | CCOCCCNCc1cccc(OC)c1 | -0.48% (inactive)
58 | CN1CCN(S(=O)(=O)c2ccc(Oc3ccc(Br)cc3F)nc2)CC1 | -0.65% (inactive)
59 | COc1cccc(CC(=O)OCC(=O)c2cc(OC)ccc2OC)c1 | 18.9% (inactive)
60 | Cc1cc(C)cc(N2CN=c3s/c(=C\c4ccco4)c(=O)n3C2)c1 | 3.97% (inactive)
61 | CCC(=O)Nc1c(C)cc(C)cc1Cl | 1.1% (inactive)
62 | CC(=O)Nc1ccc(NC2=C(Cl)C(=O)c3ccccc3C2=O)cc1 | 11.5% (inactive)
63 | O=C(Nc1ccc2cn[nH]c2c1)c1c(Cl)cccc1Cl | 2.79% (inactive)
64 | CCNC1=C(Cl)C(=O)c2ccccc2C1=O | 2.59% (inactive)
65 | O=C1C(Cl)=C(NC(=O)c2ccccc2)C(=O)C(Cl)=C1NC(=O)c1ccccc1 | 20.2% (inactive)
66 | CCCC(=O)Nc1ccccc1NC(=O)CCC | 16.5% (inactive)
67 | CN(C)c1ccc(NC2=C(Cl)C(=O)c3ccccc3C2=O)cc1 | 20.1% (inactive)
68 | O=C1C(Cl)=C(Nc2ccccc2)C(=O)c2ccccc21 | -1.3% (inactive)
69 | CC(c1ccccc1)C1NC(C(=O)O)CS1 (centres undefined) | -0.34% (inactive)
70 | Cc1ccc(CN2CCSc3ccc(C(=O)NCc4cccnc4)cc32)cc1 | -7.4% (inactive)
71 | COc1ccc(C(=O)/C=C2/C(=O)Nc3ccccc32)cc1 | 11.7% (inactive)
72 | Cc1[nH]n(-c2ccccc2)c(=O)c1/C=C1\C=NN=C1c1ccccc1 | -6.22% (inactive)

Row | Compound | inhibition
73 | COC(=O)c1c(NC(=O)c2nc3nc(C)cc(C(F)F)n3n2)sc2c1CCC2 | -2.56% (inactive)
74 | CCN(CC)C(=O)c1sc(NC(=O)C(Sc2ccccc2)c2ccccc2)c(C(=O)OC(C)C)c1C (centres undefined) | -1.62% (inactive)
75 | CC(/C=N/n1c(-c2ccc(Cl)cc2)n[nH]c1=S)=C\c1ccco1 | 27.8% (inactive)
76 | C(=C\c1ccccc1)/C=N/n1cnnc1 | 17.7% (inactive)
77 | Cc1cccc(-c2n[nH]c(=S)n2/N=C/c2ccco2)c1 | -4.06% (inactive)
78 | C(/C=C/c1ccco1)=N/N1CCN(c2ccccc2)CC1 | 18.8% (inactive)
79 | S=c1[nH]nc(-c2cccnc2)n1/N=C/C=C/c1ccccc1 | 32.9% (inactive)
80 | CC(/C=N/n1c(-c2ccccc2)n[nH]c1=S)=C\c1ccco1 | 29% (inactive)
81 | S=c1[nH]nc(-c2cccnc2)n1/N=C/c1ccco1 | 3.51% (inactive)
82 | Cc1cc(-c2n[nH]c(=S)n2/N=C/c2ccc(C)o2)n[nH]1 | 27.9% (inactive)
83 | O=C(COC(=O)Cn1cnc2ccccc21)Nc1ccc(F)c(F)c1 | -4.98% (inactive)
84 | C=CCSc1nnc(CNC(=O)c2ccccc2C)n1C(C)C | 4.54% (inactive)
85 | CC(NC(=O)C(=S)N1CCN(C)CC1)c1ccccc1 (centres undefined) | 0.7% (inactive)
86 | C=CCN1/C(=C2/SC(=S)N(C)C2=O)Sc2ccccc21 | 11.3% (inactive)
87 | CCc1noc(C)c1C(=O)OC(C)C(=O)Nc1ccccc1OC (centres undefined) | 3.88% (inactive)
88 | COc1cccc(-c2nn(C)c3sc(C(=O)NCc4ccc5c(c4)OCO5)cc23)c1 | -2.11% (inactive)
89 | Cn1nc(-c2ccccc2F)c2cc(C(=O)Nc3ccc4c(c3)OCCO4)sc21 | -1.77% (inactive)
90 | Cc1nn(CC(=O)NC2CCS(=O)(=O)C2)c(C)c1[N+](=O)[O-] (centres undefined) | -7.13% (inactive)
91 | Cc1cc(S(=O)(=O)N2CCOCC2)ccc1OCC(=O)N1CCCCC1 | 25.7% (inactive)
92 | CCc1cccc(NC(=O)CCNS(=O)(=O)c2cccc3nonc23)c1 | 9.44% (inactive)
93 | Cc1ccc(NC(=O)CCNS(=O)(=O)c2cccc3nonc23)cc1 | 2.21% (inactive)
94 | CC(C)Cn1c2c(c(=O)[nH]c1=O)C(NS(=O)(=O)c1ccc(Cl)cc1)(C(F)(F)F)C(=O)N2 (centres undefined) | -5.6% (inactive)
